Compound activity: PubChem, National Center for Advancing Translational Sciences (NCATS)
Sm TGR inh = qHTS Assay for the Inhibitors of Schistosoma Mansoni Peroxiredoxins; Schistosoma mansoni thioredoxin glutathione reductase (TGR), Q962Y6; purified TGR, DTNB reduction, TNB absorbance 405 nm; Potency, µM (highest dose often 114 µM), for inactives: at the top dose activity change, negative = inhibition, actives largely listed as inhibitors; hit rate 3% among 360,000; also: potency is read from the fitted curve at half-maximal effect; nearly all actives have a fitted effect of over 60% in size
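TGR 20 nM + NADPH 100 uM (dispensed conc.), cpd preinc 15 min RT; start with NADPH (500 uM addition) then DTNB (15 mM addition). Kinetic TNB absorbance, 405 nm filter. Four-parameter Hill fit across titration.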
FMDV inh = High Throughput Screening for Foot and Mouth Disease Virus Antivirals; FMDV antiviral cell-based qHTS; Potency, µM (doses to about 57.9 µM), without a hit: at the highest dose activity change, negative = inhibition, usual class: inhibitors; hit rate 1.2% among 410,000; AID 1159524, 2015; calls by dose curve; tested in HEK293T cells; also: read-out not given here; potency is read from the fitted curve at half-maximal effect; nearly all actives have a fitted effect of over 45% in size
HCMV inh = qHTS Assay for inhibitors of the human cytomegalovirus (HCMV); HFF cells, HCMV-luciferase reporter, 72 h; hits give low values; activity change, negative = inhibition, % at 57.5 µM; hit rate 4.5% among 410,000; in the data active = activity change below about -60%; inconclusive = no clear call, values can overlap the other calls; inactive = above about -39%
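Human foreskin fibroblasts infected with luciferase-reporter HCMV at MOI 1 PFU/cell, compounds at two doses. Luciferase measured 72 h post infection; normalized to buffer-only basal and Salinomycin (10uM) controls.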
RE007 growth inh = qHTS Assay for Inhibitors of the HIV-1 protein Vpr | hit rate 0.21% among 360,000 | Potency, µM (doses to about 92.2 µM), inactives show at the highest dose activity change, negative = less growth, usual class: inhibitors | AID 651644, 2012 | S. pombe RE007 Vpr strain, BacTiter-Glo ATP luminescence, 24 h; active = well fitted falling curve with a large enough effect; inconclusive = small, poorly fitted or top-dose-only effect; inactive = no such curve, though single readings can be large or run the other way; also: potency is read from the fitted curve at half-maximal effect; nearly all actives have a fitted effect of over 50% in size
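Fission yeast strain RE007, carrying one chromosomally integrated HIV-1 vpr copy, was seeded at OD 0.01 in PMG+AL medium with 23 nL pinned compound. After 24 h at 30 °C and 99% humidity, viability was read by BacTiter-Glo luminescence.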
Tb PYK inh = qHTS of Trypanosoma Brucei Inhibitors; pyruvate kinase (Trypanosoma brucei), Q57TT1; Potency, µM (top dose mostly 76.8 µM), for inactives: at the top dose activity, negative = inhibition, actives largely listed as inhibitors; AID 624173, 2012; TbPYK enzyme, Kinase-Glo Plus ATP luminescence, 45 min; hit rate 0.12% among 410,000; also: potency is read from the fitted curve at half-maximal effect; nearly all actives have a fitted effect of over 50% in size
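Readout: single end-point luminescence (Kinase-Glo Plus, 10 min). Reaction conditions were TbPYK/substrate plus 130 uM ADP, 45 min at RT, pH 7.2 TEA buffer. No-enzyme wells served as controls, and data were normalized before concentration-response fitting.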
FBPA Giardia inh = qHTS Assay for Inhibitors of Fructose-1,6-bisphosphate Aldolase from Giardia Lamblia. A8B2U2. purified Giardia FBPA. AID 2451, 2010. Potency, µM (doses to about 59.6 µM), without a hit: top-dose activity, negative = inhibition, actives largely listed as inhibitors. hit rate 0.71% among 290,000; also: potency is read from the fitted curve at half-maximal effect; nearly all actives have a fitted effect of over 55% in size
Target sequence (A8B2U2 whole entry, looked up): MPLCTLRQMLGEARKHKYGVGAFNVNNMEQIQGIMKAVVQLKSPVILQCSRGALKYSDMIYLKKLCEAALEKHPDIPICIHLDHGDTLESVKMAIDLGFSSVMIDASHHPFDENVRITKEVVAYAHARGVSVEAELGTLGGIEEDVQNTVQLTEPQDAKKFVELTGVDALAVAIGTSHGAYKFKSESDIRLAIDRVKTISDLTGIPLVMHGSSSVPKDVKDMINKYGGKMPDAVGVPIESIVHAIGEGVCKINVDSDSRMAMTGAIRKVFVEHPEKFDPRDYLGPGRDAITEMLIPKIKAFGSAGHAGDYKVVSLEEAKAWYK
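Giardia FBPA (40 nM reagent) was preincubated 10 min at RT with compound (up to 57.5 uM final), then substrate plus GAPDH/TPI/NAD/arsenate coupling system with diaphorase/resazurin was added; resorufin fluorescence (525/598 nm) was read after 20 min.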
The depositor's hits bear a star; [ ] = remark or other dose. Sampled rows, rich in hits. Any-hit rate of the full collection: about 7.7%. Unless noted, calls follow the shape of the dose curve; as a rule, active = well fitted curve in the direction sought with a large enough effect; inconclusive = small, poorly fitted or top-dose-only effect, or another doubt; inactive = no such curve, though single readings can be large; an effect the other way counts as inactive or inconclusive. % is scaled to controls: 0 for no effect and ±100 for the full control effect.

Results for COc1cc(=O)n2c(c1C(=O)NCc1ccco1)CCN(Cc1cc3ccccc3[nH]1)CC2 ?
FMDV inh: -10.6%

How did C#CCOCCOCCOCCNc1nc(N2CCOCC2)nc(N2CCN(C(=O)CCCCCCCCCCNC(=O)[C@H](CO)n3cc(CCCCCN)nn3)CC2)n1 do in these assays?
Sm TGR inh: -35.4%; FMDV inh: -17.8%; HCMV inh: -13.7; RE007 growth inh: -23.5%; Tb PYK inh: 3.7%

How did CC(C)c1ccc(NC2=NCC(=O)N2Cc2cccs2)cc1 do in these assays?
FMDV inh: 20.2%; HCMV inh: -60.4*; RE007 growth inh: -14.2%; Tb PYK inh: -4.9%; FBPA Giardia inh: -14.6%

How did Cc1ccc(O)c(C(=O)C=Cc2ccccc2)c1 do in these assays?
FMDV inh: 35.5µM*; HCMV inh: 8.0; RE007 growth inh: -24.9%; Tb PYK inh: -1.9%

How did COCC1CCCN(C(=O)c2cc(COc3ccc4ncccc4c3)on2)C1 (stereo unspecified) do in these assays?
Sm TGR inh: -0.9%; FMDV inh: inconclusive; HCMV inh: -85.0*; RE007 growth inh: 15.8%; Tb PYK inh: 2.8%

Results for O=C(Nc1ccc(-c2csc(Nc3ccc(Cl)cc3)n2)cc1)c1cccc(C(F)(F)F)c1 ?
Sm TGR inh: -1.6%; FMDV inh: 20µM*; HCMV inh: inconclusive; RE007 growth inh: -7.0%; Tb PYK inh: 6.3%; FBPA Giardia inh: -3.8%

What do the screens show for `O=C(c1cncs1)N(Cc1cc2cc3c(cc2nc1N1CCOCC1)CCC3)CC1CCCO1` (stereo unspecified)?
FMDV inh: 10.9%

Results for CCOC(=O)CCCCCN1C(=O)c2cccc3cccc(c23)C1=O ?
Sm TGR inh: -1.2%; FMDV inh: -2.7%; HCMV inh: -100.2*; RE007 growth inh: -10.4%; Tb PYK inh: -1.5%; FBPA Giardia inh: -3.0%

Results for CCC(=O)N1c2ccccc2CC1C(=O)NCc1cccc(C)c1 (stereo unspecified) ?
Sm TGR inh: -2.5%; FMDV inh: 21.6%; HCMV inh: 2.6; Tb PYK inh: -0.5%

How did CCOC(=O)c1cnc2c(C(F)(F)F)cccc2c1N1CCOCC1 do in these assays?
Sm TGR inh: 0.7%; FMDV inh: 31.6µM*; HCMV inh: inconclusive; RE007 growth inh: 3.8%; Tb PYK inh: 0.5%; FBPA Giardia inh: -0.4%

What do the screens show for `Cc1ccc(C)c2c1c1ccccc1n2C`?
Sm TGR inh: 1.7%; FMDV inh: 55.5%; HCMV inh: 3.9; RE007 growth inh: -11.8%; Tb PYK inh: -1.5%; FBPA Giardia inh: -0.1%

What do the screens show for `CCNc1c([N+](=O)[O-])ncn1C`?
Sm TGR inh: 4.1%; FMDV inh: 2.9%; HCMV inh: 8.2; RE007 growth inh: -10.1%; Tb PYK inh: -11.0%; FBPA Giardia inh: 2.1%

How did Cc1[nH]n(-c2ccccc2)c(=O)c1C(C[N+](=O)[O-])c1ccc(Cl)cc1 (stereo unspecified) do in these assays?
Sm TGR inh: 1.58µM*; FMDV inh: inconclusive; HCMV inh: inconclusive; RE007 growth inh: 28.2µM*; Tb PYK inh: -4.8%; FBPA Giardia inh: inconclusive

What do the screens show for `CC(C)CN1CCN(CC#Cc2ccccc2)CC1CCO` (stereo unspecified)?
Sm TGR inh: -30.4%; FMDV inh: -0.8%; HCMV inh: 37.3; RE007 growth inh: 5.1%; Tb PYK inh: -0.5%; FBPA Giardia inh: 0.1%

Results for CCc1cc(C(=O)N(C)CC(=O)Nc2c(Cl)cccc2Cl)sc1C ?
Sm TGR inh: -4.9%; FMDV inh: -18.6%; HCMV inh: -67.0*; RE007 growth inh: -13.4%; Tb PYK inh: 0.9%

What do the screens show for `COc1ccc(-c2cc(C3CC3)nc(SCC(=O)c3cccs3)c2C#N)cc1`?
Sm TGR inh: -0.2%; FMDV inh: -11.9%; HCMV inh: -24.3; RE007 growth inh: 0.0%; Tb PYK inh: -18.2%; FBPA Giardia inh: 1.2%

Results for CC1(C)C=C2C(=NN(c3ccccc3)C(N)=C2C#N)CO1 ?
Sm TGR inh: -30.8%; FMDV inh: 11.6%; HCMV inh: -16.4; RE007 growth inh: 13.3%; Tb PYK inh: -15.9%; FBPA Giardia inh: 1.58µM*

Results for COCOc1cc(O)c2c(=O)c(OCOC)c(-c3ccc(OCOC)c(OCOC)c3)oc2c1 ?
FMDV inh: -24.4%; HCMV inh: -70.5*; RE007 growth inh: 5.3%; Tb PYK inh: -1.1%

Results for Cc1nn(Cc2ccccc2)c(C)c1C=C1C(=O)NC(=S)NC1=O ?
Sm TGR inh: 7.94µM*; FMDV inh: 14.1µM*; HCMV inh: -0.7; RE007 growth inh: 20.3%; Tb PYK inh: inconclusive; FBPA Giardia inh: -20.7%

Results for Cc1ccc(S(=O)(=O)NC(=O)NC2CCCCC2)cc1 ?
Tb PYK inh: 4.0%

Results for COCCNC(=O)c1c(NC(=O)c2cc(=O)c3cc(Cl)ccc3o2)sc2c1CCCC2 ?
Sm TGR inh: 2.9%; FMDV inh: -15.6%; HCMV inh: -12.4; Tb PYK inh: -0.9%

Results for COc1cc(C2CC(=O)Oc3cc(C)c(Cl)cc32)cc(OC)c1OC (stereo unspecified) ?
FBPA Giardia inh: -14.7%[89.2 µM]

How did O=C(NC(=S)Nc1cc(Cl)ccc1N1CCOCC1)c1ccccc1[N+](=O)[O-] do in these assays?
Sm TGR inh: -9.3%; FMDV inh: -17.4%; HCMV inh: 28.8; RE007 growth inh: -5.8%; Tb PYK inh: 4.3%; FBPA Giardia inh: -19.8%

How did NC(=O)N/N=C/c1cn(-c2ccccc2)nc1-c1cccs1 do in these assays?
Sm TGR inh: -3.5%; FMDV inh: 32.6%; HCMV inh: 8.8; RE007 growth inh: inconclusive; Tb PYK inh: -3.9%; FBPA Giardia inh: -3.4%

How did Cc1ccc(C(=O)CCNc2cccc(Br)c2)o1 do in these assays?
Sm TGR inh: 56.2µM*; FMDV inh: 13.8%; HCMV inh: -30.0; RE007 growth inh: inconclusive; Tb PYK inh: -13.6%; FBPA Giardia inh: -0.4%

What do the screens show for `COC(=O)c1ccccc1-c1cc(C)cc2c1OC(CNC(=O)c1occc1C)C2` (stereo unspecified)?
FMDV inh: 32.0%
